The values below come from PubChem BioAssay (NCI).

Among the test systems are NCI-H226 lung; NCI-H322M lung; HOP-62 NSCLC; NCI-H460 lung; HOP-92 NSCLC; NCI-H522 lung; A549/ATCC NSCLC; 786-0 renal; COLO 205 colon.
What all share (test): NCI-60 one-dose screen, 48 h (100 = growth as untreated, 0 = no growth, -100 = all killed)
Holding throughout (settings): 10 µM unless noted

Compounds without any hit were thinned out: in the full panel of roughly 83,000, 20% have a hit.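 Compound tested at a single concentration for 48 hours in 96-well plates; a percent growth value below 10 was scored as active.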 A number with no mark means an inactive call. Calls of active or inactive are those of the source.

On to `C#CCOc1cc(N(CC)CC)ccc1C(C(=O)NC(C)(C)C)N(C(=O)C1CCc2cc(F)ccc2O1)c1ccc(F)cc1` (stereo unspecified), for which the growth was 43.5% in the test on NCI-H226 lung; 70.6% in the test on NCI-H322M lung; 70.2% with HOP-62 NSCLC; 36.7% in the test with NCI-H460 lung; 39.8% in the test with HOP-92 NSCLC; 43.1% in the test on NCI-H522 lung. Moreover, the figures for the growth in the test with A549/ATCC NSCLC, with 786-0 renal and in the test on COLO 205 colon were 39.8%, 52.8% and 32.4%, respectively.

As to `COc1ccc(NC(=O)[C@H](C)N)cc1C(=O)Nc1cccc(C2CC(=O)c3c(cc(OC)c(OC)c3OC)O2)c1` (stereo partly specified), the growth with NCI-H226 lung is 85.5%; with NCI-H322M lung, 96.9%; with HOP-62 NSCLC, 113%; with NCI-H460 lung it was 96.9%; with HOP-92 NSCLC, 69.4%; in the test on NCI-H522 lung, 81.7%. Moreover, the growth in the test on A549/ATCC NSCLC was 93.4%; in the test on 786-0 renal it was 91.1%; in the test on COLO 205 colon, 115%.

Consider `CC1(C)CC[C@]2(C(=O)O)CC[C@]3(C)C(=CCC4[C@@]5(C)C[C@@H](O)[C@@H]6OC(c7ccccc7F)OC[C@@]6(C)C5CC[C@]43C)C2C1` (stereo partly specified), for which the growth is 27.9% with NCI-H226 lung; 13.5% with NCI-H322M lung; 22.1% with HOP-62 NSCLC; 3.39% (active) in the test with NCI-H460 lung; 5.75% (active) in the test on HOP-92 NSCLC; 5.45% (active) in the test with NCI-H522 lung. The growth with A549/ATCC NSCLC is 14.2%; with 786-0 renal, 16.8%; in the test with COLO 205 colon it was -44% (active).

Regarding `CCOC(=O)C1=C(N)N(c2ccccc2)C2=C(C(=O)CC(C)(C)C2)C1c1ccc([N+](=O)[O-])cc1` (stereo unspecified), the growth in the test with NCI-H226 lung was 88%; in the test on NCI-H322M lung, 97.9%; in the test on HOP-62 NSCLC, 99%; in the test with NCI-H460 lung, 89.8%; with HOP-92 NSCLC it was 106%; with NCI-H522 lung, 79.2%. Further, the growth with A549/ATCC NSCLC is 91.5%; in the test with 786-0 renal, 93.7%; in the test with COLO 205 colon, 101%.

Take `C#CCOc1cc(N(CC)CC)ccc1C(C(=O)NC(C)(C)C)N(C(=O)C1CCc2cc(F)ccc2O1)c1ccc(F)c(Cl)c1` (stereo unspecified): the growth is 62.8% with NCI-H226 lung; 89.5% in the test on NCI-H322M lung; 77.5% with HOP-62 NSCLC; 53.2% in the test with NCI-H460 lung; 48.2% in the test on HOP-92 NSCLC; 60.5% in the test on NCI-H522 lung. In addition, the growth in the test on A549/ATCC NSCLC was 65.9%; in the test on 786-0 renal, 58.7%; with COLO 205 colon, 63.1%.

On to `Cn1cc(-c2nnc(N)nc2-c2c[nH]c3ccccc23)c2cccnc21`, for which the growth is 71.1% in the test on NCI-H226 lung; 69.9% with NCI-H322M lung; 48.1% in the test on HOP-62 NSCLC; 15.2% in the test with NCI-H460 lung; 87.1% in the test with HOP-92 NSCLC; 21.4% with NCI-H522 lung. In addition, the growth is 46% in the test with A549/ATCC NSCLC, 54.9% in the test on 786-0 renal and 25.9% in the test on COLO 205 colon.

Turning to `COc1ccc2oc(=O)c(C3(C)NC(=O)c4c(/C=C/C(=O)OC(C)(C)C)cccc4N3)cc2c1` (stereo unspecified), the growth in the test with NCI-H226 lung was 44.7%; with NCI-H322M lung, 66.9%; in the test on HOP-62 NSCLC it was 61%; in the test with NCI-H460 lung, 47.2%; in the test on HOP-92 NSCLC, 32.9%; with NCI-H522 lung, 27.8%. The growth is 27.3% with A549/ATCC NSCLC, 66.7% in the test with 786-0 renal and 44.9% with COLO 205 colon.

As for `CC1(C)CC[C@]2(C(=O)O)CC[C@]3(C)C(=CCC4[C@@]5(C)C[C@@H](O)[C@@H]6OC(c7cccc(Br)c7)OC[C@@]6(C)C5CC[C@]43C)C2C1` (stereo partly specified), the growth is 46.4% in the test with NCI-H226 lung; 38.7% in the test with NCI-H322M lung; 47.6% in the test on HOP-62 NSCLC; 20.2% in the test with NCI-H460 lung; 25.2% in the test on HOP-92 NSCLC; 16.3% in the test on NCI-H522 lung. Further, the growth with A549/ATCC NSCLC was 23%; in the test on 786-0 renal, 52.7%; with COLO 205 colon, -31.4% (active).

In the case of `C=C1CC[C@@H]2[C@]3(C)COC(c4cn(-c5ccccc5)nc4-c4ccccc4)O[C@@H]3CC[C@@]2(C)[C@@H]1C/C=C1/C(=O)OC[C@H]1O` (stereo partly specified), the growth in the test on NCI-H226 lung is -90.4% (active); in the test on NCI-H322M lung, 29.1%; with HOP-62 NSCLC, -68.1% (active); in the test with NCI-H460 lung it was -75.9% (active); in the test on HOP-92 NSCLC, -88.1% (active); with NCI-H522 lung, -88.1% (active). The growth is -22.2% (active) with A549/ATCC NSCLC, -61.3% (active) in the test on 786-0 renal and -90.9% (active) with COLO 205 colon.

Regarding `COc1cc(-c2nc3cc(Cl)c(Cl)cc3[nH]2)ccc1OCc1nnc(-c2cccs2)o1`, the growth was 54.7% in the test on NCI-H226 lung; 75.3% in the test on NCI-H322M lung; 77.8% in the test with HOP-62 NSCLC; 38.8% in the test with NCI-H460 lung; 69% in the test with HOP-92 NSCLC; 51.8% in the test with NCI-H522 lung. The growth with A549/ATCC NSCLC was 11.7%; in the test with 786-0 renal, 85.8%; with COLO 205 colon, 81.9%.

Consider `N#Cc1c(-c2ccc(Cl)cc2)nc2n[nH]c(-c3ccc(Cl)cc3)c2c1-c1cccs1`, for which the growth in the test with NCI-H226 lung was 54.1%; with NCI-H322M lung it was 76.8%; in the test on HOP-62 NSCLC it was 62.8%; with NCI-H460 lung, 51.1%; in the test with HOP-92 NSCLC it was 15.7%; in the test on NCI-H522 lung it was 54.4%. In addition, the growth in the test on A549/ATCC NSCLC is 54.9%; in the test on 786-0 renal it was 67.5%; in the test on COLO 205 colon, 53.2%.

On to `COc1ccc(C(=O)/C=C/c2ccc(OC)c(OCc3ccccc3)c2)cc1OC`, for which the growth is 13.9% with NCI-H226 lung; 13.5% in the test with NCI-H322M lung; 38.2% in the test with HOP-62 NSCLC; 4.04% (active) in the test with NCI-H460 lung; 26.3% in the test with HOP-92 NSCLC; -10.7% (active) with NCI-H522 lung. For the same compound, the growth was 8.7% (active) in the test on A549/ATCC NSCLC, 24.5% with 786-0 renal and 20.1% in the test on COLO 205 colon.

For `CC(=O)c1c(N)c(C#N)cn1-c1ccc(Cl)cc1Cl`, the growth with NCI-H226 lung is 80.6%; in the test with NCI-H322M lung it was 101%; with HOP-62 NSCLC, 94.6%; with NCI-H460 lung, 111%; with HOP-92 NSCLC, 98.6%; in the test with NCI-H522 lung, 82.3%. For the same compound, the growth in the test with A549/ATCC NSCLC was 95.8%; with 786-0 renal, 99.2%; in the test with COLO 205 colon, 105%.

In the case of `N#Cc1c(-c2ccc(Cl)cc2)nc2n[nH]c(-c3ccc(Cl)cc3)c2c1-c1ccc(C(F)(F)F)cc1`, the growth was -30.7% (active) with NCI-H226 lung; 10.2% in the test on NCI-H322M lung; -24.2% (active) in the test with HOP-62 NSCLC; -49.1% (active) in the test with NCI-H460 lung; -25.9% (active) in the test on HOP-92 NSCLC; -14.8% (active) in the test with NCI-H522 lung. Further, the growth in the test on A549/ATCC NSCLC was 6.82% (active); with 786-0 renal it was -3.14% (active); with COLO 205 colon, -88.5% (active).
